According to PubChem BioAssay (Tox21):
Inconclusive results are not listed. Entries that show only a call come without a potency. Activity calls are given as the source filed them. Unless noted, the call rests on the fitted dose curve; in most records, active means well fitted curve in the direction sought with a large enough effect in the repeat runs; inconclusive means weak or mixed curves; inactive means no such curve, though single readings can be large; an effect the other way counts as inactive or inconclusive.

Legend:
[1] = qHTS assay to identify small molecule antagonists of the estrogen receptor alpha (ER-alpha) signaling pathway using the BG1 cell line in the presence of 0.1 nM 17-beta-estradiol - cell viability counter screen (AID 1259241); further: nearly all actives have a fitted effect of over 40% in size; further: potency means the concentration at half of the fitted maximal effect
Outline: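 In this screen, hormone-deprived VM7Luc4E2 cells were seeded at 4,000 per well, dosed with compound and 0.1 nM estradiol final, and incubated 22 hr at 37C and 5% CO2; fluorogenic live-cell protease signal reported viability.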

[2] = qHTS assay to identify small molecule antagonists of the androgen receptor (AR) signaling pathway using the MDA cell line in the presence of 0.5 nM R1881 - cell viability counter screen (AID 1259242); further: nearly all actives have a fitted effect of over 45% in size
Outline: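 Steps: plate MDA-kb2 cells, rest 5 hr at 37C without CO2; pin in compounds in DMSO; add R1881 to 0.5 nM final; incubate 16 hr; add CellTiter-Fluor, 30 min; read fluorescence.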

[3] = qHTS assay to identify small molecule HDAC inhibitors (AID 1259364); further: potency means the concentration at half of the fitted maximal effect;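 further: wild-type HCT-116 cells with endogenous class I/II HDAC activity; nearly all actives have a fitted effect of over 45% in size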
Outline: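 Cells (HCT-116, wild type) are seeded at 1,500 per well, incubated overnight, treated with compound in DMSO for 2 hr, then developed with HDAC-Glo I/II reagent for 30 min at room temperature.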

[4] = qHTS assay to identify small molecule HDAC inhibitors - cell viability counter screen (AID 1259365); further: nearly all actives have a fitted effect of over 50% in size; further: potency means the concentration at half of the fitted maximal effect
Outline: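 Measured quantity is CellTiter-Glo luminescence from wild-type HCT-116 cells after compound incubation of 2hr at 37C, 5% CO2; reagent developed 30min at room temperature.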

[5] = qHTS assay to identify small molecule antagonists of the sonic hedgehog signaling (Shh) pathway - cell viability counter screen (AID 1259367); further: nearly all actives have a fitted effect of over 55% in size; further: potency means the concentration at half of the fitted maximal effect
Outline: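 CellTiter-Fluor signal in conditioned medium-stimulated 3T3 Gli1-Luc cells, 23 hr compound exposure, 37C.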

[6] = qHTS assay to identify small molecule agonists of the sonic hedgehog signaling (Shh) pathway (AID 1259368; calls by dose curve;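 further: NIH/3T3-derived 3T3Gli1-Luc cells carrying a stable Gli1-driven firefly luciferase reporter; series mostly up to about 92 µM; nearly all actives have a fitted effect of over 15% in size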)
Outline: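 Cells of a mouse NIH/3T3 clone stably expressing luciferase under the Gli1 transcriptional response element are exposed to test chemicals for 24 hr at 37 C. Pathway activation is detected as a rise in luminescence.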

[7] = qHTS assay to identify small molecule antagonists of the sonic hedgehog signaling (Shh) pathway (AID 1259369; calls by dose curve; further: nearly all actives have a fitted effect of over 45% in size; further: potency means the concentration at half of the fitted maximal effect)
Outline: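 Cells are plated and held 4hr at 37 C, compounds (DMSO) are pinned in, conditioned medium is added to stimulate the pathway, and after 24hr luciferase reagent is added for 30min before luminescence is read.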

[8] = biological target: Estrogen receptor beta (Homo sapiens) (UniProt Q92731); experiment: qHTS assay to identify small molecule agonists of the estrogen receptor beta (ER-beta) signaling pathway (AID 1259377; active means well fitted activation curve with a large enough effect in the signal ratio in the repeat runs, not every such curve was filed as active; the % refers to the signal ratio)
Outline: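 Reporter cells (HEK293T, ER-beta-UAS-bla) receive compounds or DMSO after a 6 hr pre-incubation. They then incubate 16 hr at 37C/5% CO2, and fluorescence from LiveBLAzer B/G substrate is measured after 2 hours at room temperature.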

[9] = biological target: Estrogen receptor beta (Homo sapiens) (UniProt Q92731); experiment: qHTS assay to identify small molecule antagonists of the estrogen receptor beta (ER-beta) signaling pathway (AID 1259378; active means well fitted inhibition curve with a large enough effect in the signal ratio in the repeat runs, not every such curve was filed as active; the % refers to the signal ratio; further: potency means the concentration at half of the fitted maximal effect)
Outline: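 Antagonist mode: compounds added to beta-lactamase reporter HEK293T ER-beta-UAS cells stimulated with E2 (1nM final), 16 hr at 37C. LiveBLAzer B/G FRET substrate, 2 hours room temperature, fluorescence read-out.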

[10] = qHTS assay to identify small molecule agonists of the androgen receptor (AR) signaling pathway in the presence of an antagonist - cell viability counter screen (AID 1259379); further: nearly all actives have a fitted effect of over 25% in size; further: potency means the concentration at half of the fitted maximal effect
Outline: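 Cytotoxicity is assessed by CellTiter-Fluor in MDA-kb2 cells carrying an MMTV-driven luciferase reporter. Cells receive 3.0uM nilutamide plus compounds at 15 concentrations and incubate 16 hr at 37C without CO2 before fluorescence reading.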

[11] = biological target: Androgen receptor (Homo sapiens) (UniProt P10275); experiment: qHTS assay to identify small molecule agonists of the androgen receptor (AR) signaling pathway in the presence of an antagonist (AID 1259381; calls by dose curve; further: nearly all actives have a fitted effect of over 15% in size)
Outline: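 Agonist-mode confirmation screen: human MDA-kb2 cells stably expressing luciferase under an MMTV promoter bearing AR and GR response elements, co-treated with 3.0uM nilutamide (final). Luminescence measured after 16hr compound incubation.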

[12] = qHTS assay to identify small molecule agonists or antagonists of the thyroid stimulating hormone receptor (TSHR) signaling pathway - wild type cell line counter screen (AID 1259384; calls by dose curve)
Outline: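 Counter screen in untransfected Hek293: compounds (15-point titration, triplicate) plus phosphodiesterase inhibitor Ro20-1724 added after 18 h plating; 30 min RT. Intracellular cAMP via competitive d2/cryptate immunoassay, 1 h incubation.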

[13] = biological target: Thyrotropin receptor (Homo sapiens) (UniProt P16473); experiment: qHTS assay to identify small molecule antagonists of the thyroid stimulating hormone receptor (TSHR) signaling pathway (AID 1259385; calls by dose curve; further: nearly all actives have a fitted effect of over 20% in size; further: potency means the concentration at half of the fitted maximal effect)
Outline: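 Antagonist mode: compound-treated TSHR-expressing HEK293 cells were stimulated with 1.5 ng/mL TSH (final) in presence of Ro20-1724 for 30 min at RT. HTRF cAMP detection after 1 h; each compound tested at 15 concentrations, triplicate.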

[14] = biological target: Androgen receptor (Homo sapiens) (UniProt P10275); experiment: qHTS assay to identify small molecule antagonists of the androgen receptor (AR) signaling pathway using the MDA cell line in the presence of 0.5 nM R1881 (AID 1259243); further: potency means the concentration at half of the fitted maximal effect; nearly all actives have a fitted effect of over 50% in size
Outline: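 Stably transfected MDA-kb2 cells express luciferase from an MMTV promoter bearing both AR and GR response elements. Compounds plus 0.5 nM R1881 (final) were incubated 16 hr at 37C without CO2, then luminescence measured.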

[15] = biological target: Estrogen receptor (Homo sapiens) (UniProt P03372); experiment: qHTS assay to identify small molecule antagonists of the estrogen receptor alpha (ER-alpha) signaling pathway using the BG1 cell line in the presence of 0.1 nM 17-beta-estradiol (AID 1259244); further: nearly all actives have a fitted effect of over 50% in size; further: potency means the concentration at half of the fitted maximal effect
Outline: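 Antagonist mode: compounds in DMSO are pinned onto VM7Luc4E2 reporter cells, 0.1 nM final 17beta-estradiol is added, and after 22 h at 37C luciferase luminescence is measured with ONE-Glo.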

[16] = qHTS assay to identify small molecule agonists of the sonic hedgehog signaling (Shh) pathway - cell viability counter screen (AID 1259366); further: nearly all actives have a fitted effect of over 50% in size; further: potency means the concentration at half of the fitted maximal effect
Outline: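 In quantitative high-throughput format, 3T3 Gli1-Luc cells were exposed to compounds for 24hr and multiplexed for viability using CellTiter-Fluor, incubated 1hr at 37C before the fluorescence read.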

[17] = qHTS assay to identify small molecule agonists of the estrogen receptor beta (ER-beta) signaling pathway - cell viability counter screen (AID 1259380); further: nearly all actives have a fitted effect of over 30% in size; further: potency means the concentration at half of the fitted maximal effect
Outline: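 Cytotoxicity is measured in parallel with the reporter screen: after 16 hr compound exposure at 37C and a 2 hr LiveBLAzer step, CellTiter-Glo is added to the same ER-beta-UAS-bla HEK293T wells and luminescence read after 30 min.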

[18] = qHTS assay to identify small molecule antagonists of the estrogen receptor beta (ER-beta) signaling pathway - cell viability counter screen (AID 1259382); further: nearly all actives have a fitted effect of over 55% in size; further: potency means the concentration at half of the fitted maximal effect
Outline: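 Cytotoxicity counter screen multiplexed with the beta-lactamase antagonist assay: GripTite HEK293T ER-beta-bla cells were treated 16 hr with test chemicals in the presence of 1nM 17-beta-estradiol, and viability was measured by CellTiter-Glo.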

[19] = biological target: Estrogen receptor (Homo sapiens) (UniProt P03372); experiment: qHTS assay to identify small molecule agonists of the estrogen receptor alpha (ER-alpha) signaling pathway in the presence of an antagonist (AID 1259383; calls by dose curve; further: top concentration of the series differs between compounds; nearly all actives have a fitted effect of over 15% in size)
Outline: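 Agonist-mode confirmation in the presence of the ER antagonist ICI-182,780 at 10.0nM final. Breast-derived VM7Luc4E2 reporter cells were exposed to compounds for 22hr, and ERE-driven luciferase was quantified by luminescence.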

[20] = qHTS assay to identify small molecule phospholipidosis (PLD) inducers (AID 1259344; active means well fitted curve in the direction sought with a large enough effect; an effect the other way counts as inactive or inconclusive)
Outline: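 Accumulated phospholipid, stained red by LipidTOX during 24 h compound treatment of HepG2 cells at 37 C, is quantified from images as pit number and intensity, normalised per cell using Hoechst-stained nuclei.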

Sequence of Androgen receptor (Homo sapiens) (P10275 whole entry, looked up): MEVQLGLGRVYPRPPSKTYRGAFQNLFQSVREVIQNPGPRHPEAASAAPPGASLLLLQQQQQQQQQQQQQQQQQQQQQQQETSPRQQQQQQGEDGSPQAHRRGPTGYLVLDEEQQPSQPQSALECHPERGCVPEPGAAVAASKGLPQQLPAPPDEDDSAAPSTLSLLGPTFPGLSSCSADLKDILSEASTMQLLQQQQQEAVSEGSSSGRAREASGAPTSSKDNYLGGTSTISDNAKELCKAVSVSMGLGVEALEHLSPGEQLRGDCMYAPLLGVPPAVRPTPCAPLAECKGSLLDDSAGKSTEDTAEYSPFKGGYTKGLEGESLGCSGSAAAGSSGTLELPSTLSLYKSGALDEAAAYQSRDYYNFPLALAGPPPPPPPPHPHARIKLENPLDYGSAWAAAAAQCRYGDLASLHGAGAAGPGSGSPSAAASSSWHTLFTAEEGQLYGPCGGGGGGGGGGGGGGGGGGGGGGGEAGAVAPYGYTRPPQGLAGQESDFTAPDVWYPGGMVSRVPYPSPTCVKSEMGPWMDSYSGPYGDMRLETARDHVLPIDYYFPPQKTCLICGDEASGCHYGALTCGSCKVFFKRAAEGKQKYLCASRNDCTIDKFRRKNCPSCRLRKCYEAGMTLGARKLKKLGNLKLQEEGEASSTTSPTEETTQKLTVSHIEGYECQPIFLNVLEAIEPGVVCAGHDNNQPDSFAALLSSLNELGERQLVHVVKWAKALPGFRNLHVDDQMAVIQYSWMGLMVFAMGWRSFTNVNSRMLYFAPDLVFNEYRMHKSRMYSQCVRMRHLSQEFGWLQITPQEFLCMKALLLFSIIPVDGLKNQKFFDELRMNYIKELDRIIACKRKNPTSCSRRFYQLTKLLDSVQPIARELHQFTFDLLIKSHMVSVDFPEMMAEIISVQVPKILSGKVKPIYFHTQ
Sequence of Estrogen receptor beta (Homo sapiens) (Q92731 whole entry, looked up): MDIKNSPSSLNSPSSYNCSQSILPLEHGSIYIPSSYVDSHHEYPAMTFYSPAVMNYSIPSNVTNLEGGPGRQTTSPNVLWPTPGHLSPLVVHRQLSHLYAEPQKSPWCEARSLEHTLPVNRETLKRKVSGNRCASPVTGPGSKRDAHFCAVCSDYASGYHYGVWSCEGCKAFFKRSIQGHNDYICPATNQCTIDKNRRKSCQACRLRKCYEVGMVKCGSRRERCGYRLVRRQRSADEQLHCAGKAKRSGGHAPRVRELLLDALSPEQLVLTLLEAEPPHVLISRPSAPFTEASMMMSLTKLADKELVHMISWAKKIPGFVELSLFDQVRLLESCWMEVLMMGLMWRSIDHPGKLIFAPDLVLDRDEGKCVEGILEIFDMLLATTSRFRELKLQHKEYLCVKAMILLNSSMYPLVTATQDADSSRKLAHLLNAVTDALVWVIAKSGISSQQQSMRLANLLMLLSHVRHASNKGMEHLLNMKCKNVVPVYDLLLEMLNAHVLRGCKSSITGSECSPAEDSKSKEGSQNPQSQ
Sequence of Thyrotropin receptor (Homo sapiens) (P16473 whole entry, looked up): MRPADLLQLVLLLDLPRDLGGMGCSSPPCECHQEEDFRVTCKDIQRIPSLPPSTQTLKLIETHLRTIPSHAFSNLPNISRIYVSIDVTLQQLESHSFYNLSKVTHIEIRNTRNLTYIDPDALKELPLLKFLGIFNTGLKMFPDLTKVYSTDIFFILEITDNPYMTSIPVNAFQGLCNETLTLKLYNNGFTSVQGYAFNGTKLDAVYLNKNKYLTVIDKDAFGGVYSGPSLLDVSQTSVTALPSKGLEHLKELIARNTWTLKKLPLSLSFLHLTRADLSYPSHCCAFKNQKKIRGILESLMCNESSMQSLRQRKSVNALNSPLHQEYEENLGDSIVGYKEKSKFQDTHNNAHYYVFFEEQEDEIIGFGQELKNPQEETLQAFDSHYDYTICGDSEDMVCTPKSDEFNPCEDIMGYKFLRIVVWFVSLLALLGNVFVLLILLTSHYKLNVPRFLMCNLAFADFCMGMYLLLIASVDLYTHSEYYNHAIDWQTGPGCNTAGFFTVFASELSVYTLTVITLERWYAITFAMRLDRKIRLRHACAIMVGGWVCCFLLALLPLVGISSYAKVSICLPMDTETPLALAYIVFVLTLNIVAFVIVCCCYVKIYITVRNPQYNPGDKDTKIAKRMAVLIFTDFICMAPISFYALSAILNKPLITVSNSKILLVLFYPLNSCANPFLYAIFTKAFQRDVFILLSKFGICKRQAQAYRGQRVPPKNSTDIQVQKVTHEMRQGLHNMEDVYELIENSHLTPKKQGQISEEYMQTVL
Sequence of Estrogen receptor (Homo sapiens) (P03372 whole entry, looked up): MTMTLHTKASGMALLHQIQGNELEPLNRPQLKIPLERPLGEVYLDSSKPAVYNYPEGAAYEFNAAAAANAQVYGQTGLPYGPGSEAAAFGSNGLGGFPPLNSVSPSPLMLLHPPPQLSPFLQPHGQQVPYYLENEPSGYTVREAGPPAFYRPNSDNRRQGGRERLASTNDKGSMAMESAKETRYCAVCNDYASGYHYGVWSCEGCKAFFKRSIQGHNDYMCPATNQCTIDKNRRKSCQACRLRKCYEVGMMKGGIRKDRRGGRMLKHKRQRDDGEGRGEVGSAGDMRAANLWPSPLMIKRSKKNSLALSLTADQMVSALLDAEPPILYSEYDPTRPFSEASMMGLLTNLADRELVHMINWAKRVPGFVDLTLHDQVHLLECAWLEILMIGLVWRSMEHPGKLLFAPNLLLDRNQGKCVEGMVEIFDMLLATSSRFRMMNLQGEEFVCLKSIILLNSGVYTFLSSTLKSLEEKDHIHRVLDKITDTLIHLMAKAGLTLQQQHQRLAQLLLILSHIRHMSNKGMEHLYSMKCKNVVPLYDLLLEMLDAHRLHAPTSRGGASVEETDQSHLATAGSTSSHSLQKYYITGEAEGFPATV

| SMILES | Potency [1] | Potency [2] | Potency [3] | Potency [4] | Potency [5] | Potency [6] | Potency [7] | Potency [8] | Potency [9] | Potency [10] | Potency [11] | outcome [12] | Potency [13] | Potency [14] | Potency [15] | Potency [16] | Potency [17] | Potency [18] | Potency [19] | Potency [20] |
| --- | --- | --- | --- | --- | --- | --- | --- | --- | --- | --- | --- | --- | --- | --- | --- | --- | --- | --- | --- | --- |
| CC(C)OC(=O)c1cc2c(OCC(O)CNC(C)(C)C)cccc2[nH]1 (centres undefined) | inactive | inactive | inactive | inactive | inactive | inactive | 2.66 µM (active) | inactive | inactive | inactive | inactive | inactive | inactive |  |  |  |  |  |  |  |
| CN(C)C(=O)C1(N2CCCCC2)CCN(CC[C@@]2(c3ccc(Cl)c(Cl)c3)CN(C(=O)c3ccccc3)CCO2)CC1 | 64.1 µM (active) |  | inactive | inactive | 50.9 µM (active) | inactive | 18.1 µM (active) | inactive | 16.1 µM (active) | 57.1 µM (active) | inactive |  | 64.1 µM (active) | 28.6 µM (active) | 57.1 µM (active) | 16.1 µM (active) | 36 µM (active) | 28.6 µM (active) | inactive |  |
| CCC1OCC(COc2ccc(Oc3ccccc3)cc2)O1 (centres undefined) | inactive | inactive | 17.2 µM (active) |  | 61.1 µM (active) | inactive |  | inactive | inactive | inactive |  | inactive |  |  |  |  | inactive | inactive |  |  |
| N=C1C=CC(=C(c2ccc(N)cc2)c2ccc(N)cc2)C=C1 | 30.6 µM (active) |  |  |  |  | inactive | 12.2 µM (active) |  |  | 12.2 µM (active) | inactive |  |  | 3.06 µM (active) | 7.7 µM (active) | 21.7 µM (active) | 7.7 µM (active) | inactive |  |  |
| COc1cc(-c2nc(NC(=O)c3cc4cc(C)cc(C)c4n3CC(=O)O)sc2CCC2CCCCC2)c(OC)cc1Cl | inactive |  | inactive | 25 µM (active) |  | inactive |  | inactive |  | 56 µM (active) | inactive |  |  | 56 µM (active) | inactive | inactive | 19.9 µM (active) | 39.7 µM (active) | inactive |  |
| Cc1ccc(O)c2ncccc12 | inactive |  | inactive | inactive |  | inactive | 0.531 µM (active) |  |  |  | inactive | inactive | inactive | 10.6 µM (active) | 11.9 µM (active) | 1.33 µM (active) |  |  | inactive | inactive |
| CCCCCCCCCCCCCCCC[N+](C)(C)CCN(Cc1ccc(OC)cc1)c1ncccn1 | inactive |  | inactive |  |  | inactive | 2.66 µM (active) |  |  |  |  | inactive |  |  | inactive |  | 11.9 µM (active) | 13.3 µM (active) | inactive | inactive |
| Fc1ccc(C(c2ccc(F)cc2)N2CCN(C/C=C/c3ccccc3)CC2)cc1 | inactive |  | inactive | inactive | inactive | inactive | inactive | inactive | 16.8 µM (active) |  |  | inactive | inactive |  | inactive | inactive |  |  |  |  |
